Drawing on PubChem BioAssay (NCI), this text covers growth for 8 compounds.

Molecules are shown by their SMILES. About 83,000 compounds went through this panel and 20% of them were active in at least one assay; those are over-represented in the sample as a whole.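 Plates (96-well) were seeded with cells, treated with compound at one concentration, and incubated for 48 hours before percent growth was determined.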 A number with no mark means an inactive call. Activity calls are given as the source filed them. The calls were made as follows: active = growth percent below 10; inactive = the rest.

Some test systems named below: HCT-15 colon; HT29 colon; SNB-75 CNS; SNB-19 CNS; U251 CNS; PC-3 prostate; SK-MEL-5 melanoma; UACC-62 melanoma; LOX IMVI melanoma; SK-MEL-28 melanoma; SK-MEL-2 melanoma; EKVX NSCLC; SN12C renal; UO-31 renal; TK-10 renal; ACHN renal; CAKI-1 renal; CCRF-CEM leukemia; MOLT-4 leukemia; A498 renal.
Common to all, as to experiment: NCI-60 one-dose screen, 48 h (100 = growth as untreated, 0 = no growth, -100 = all killed)
What all share (settings): 10 µM unless noted

As for `CCCn1cnc2c(c1=N)C(c1ccc(OC)cc1)c1sc3c(CC)cccc3c1O2` (configuration not stated), the growth with HCT-15 colon was 18.9%; in the assay on HT29 colon, 5.9% (active); in the assay on SNB-75 CNS, 16.5%; in the assay on SNB-19 CNS, 22%; in the assay with U251 CNS, 20.5%; with PC-3 prostate, 3.57% (active). The growth with SK-MEL-5 melanoma was 30.3%; in the assay with UACC-62 melanoma it was 15.9%; in the assay with LOX IMVI melanoma, 27.4%; with SK-MEL-28 melanoma, 57.8%; with SK-MEL-2 melanoma it was 40.5%; in the assay on EKVX NSCLC, 46.4%. The growth in the assay with SN12C renal was 29.5%; in the assay with UO-31 renal it was 33.5%; in the assay with TK-10 renal it was 74.6%; in the assay with ACHN renal it was 35.7%; in the assay with CAKI-1 renal it was 32.8%; in the assay on CCRF-CEM leukemia, 4.77% (active). Further, in the assay on MOLT-4 leukemia, the growth was 14.5%.
As for `O=S(=O)(NCCNc1nccc(-n2cnc3ccccc32)n1)c1ccc(Cl)cc1`, the growth in the assay with HCT-15 colon is 96.6%; in the assay on HT29 colon it was 103%; in the assay with SNB-75 CNS, 79.4%; in the assay on SNB-19 CNS, 97.7%; with U251 CNS it was 102%; in the assay with PC-3 prostate it was 103%. The growth is 99.4% in the assay with SK-MEL-5 melanoma; 86.4% in the assay with UACC-62 melanoma; 93.5% with LOX IMVI melanoma; 101% in the assay with SK-MEL-28 melanoma; 109% in the assay with SK-MEL-2 melanoma; 92.2% in the assay on EKVX NSCLC. For the same compound, the growth is 96.6% in the assay with SN12C renal; 81.6% in the assay with UO-31 renal; 101% in the assay on TK-10 renal; 96.4% in the assay with ACHN renal; 87.4% in the assay on CAKI-1 renal; 103% with CCRF-CEM leukemia. The growth with MOLT-4 leukemia is 103%.
On to `O=C(NNc1nc2cc(F)c(F)cc2n2cccc12)c1cnccn1`, for which the growth is 13.9% in the assay with HCT-15 colon; 36.8% with HT29 colon; 54.7% in the assay on SNB-75 CNS; 31.5% in the assay on SNB-19 CNS; 26.4% in the assay with U251 CNS; 29.4% in the assay with PC-3 prostate. The growth was 29.3% with SK-MEL-5 melanoma; 22.2% in the assay with UACC-62 melanoma; 11.4% in the assay with LOX IMVI melanoma; 36% with SK-MEL-28 melanoma; 46.2% with SK-MEL-2 melanoma; 17% in the assay with EKVX NSCLC. The growth in the assay on SN12C renal is 39%; in the assay with UO-31 renal, 23.3%; in the assay on TK-10 renal, 49.3%; with ACHN renal it was 17.6%; in the assay on A498 renal it was 43.6%; in the assay with CCRF-CEM leukemia, 14.4%. Besides, the growth in the assay with MOLT-4 leukemia was 7.98% (active).
Regarding `CCN(CC)CCn1c2ccc(O)cc2c2sc3cc(OC)ccc3c(=O)c21`, the growth is 4.47% (active) with HCT-15 colon; -13.8% (active) with HT29 colon; 40.7% in the assay with SNB-75 CNS; 25.7% in the assay with SNB-19 CNS; 16.1% in the assay on U251 CNS; 30.5% with PC-3 prostate. The growth with SK-MEL-5 melanoma is 76.7%; in the assay with UACC-62 melanoma, 28.5%; with LOX IMVI melanoma it was -86% (active); with SK-MEL-28 melanoma, 2.25% (active); in the assay on SK-MEL-2 melanoma it was 55.6%; in the assay on EKVX NSCLC, 43.5%. Moreover, the growth in the assay with SN12C renal is 21.5%; with UO-31 renal, 26.8%; in the assay with TK-10 renal, 61.7%; in the assay on ACHN renal it was 12.4%; in the assay on CAKI-1 renal, 14.5%; in the assay on CCRF-CEM leukemia, 21.8%. The growth in the assay with MOLT-4 leukemia was 5.44% (active).
In the case of `CCCn1cnc2c(c1=N)C(c1ccc(OC)cc1)c1sc3c(C)cccc3c1O2` (configuration not stated), the growth in the assay on HCT-15 colon is 14.6%; in the assay with HT29 colon, 7.24% (active); in the assay with SNB-75 CNS, 17.8%; in the assay with SNB-19 CNS, 24%; in the assay on U251 CNS, 20.6%; in the assay with PC-3 prostate, 6.95% (active). Besides, the growth is 40.3% in the assay on SK-MEL-5 melanoma; 14.3% in the assay on UACC-62 melanoma; 25.1% in the assay with LOX IMVI melanoma; 53.9% in the assay on SK-MEL-28 melanoma; 36.9% with SK-MEL-2 melanoma; 40.9% with EKVX NSCLC. Besides, the growth with SN12C renal is 19%; in the assay on UO-31 renal, 27.2%; in the assay with TK-10 renal it was 94.2%; with ACHN renal, 31.8%; with CAKI-1 renal, 25.8%; in the assay on CCRF-CEM leukemia it was 3.52% (active). In addition, in the assay on MOLT-4 leukemia, the growth is 17%.
On to `CC1=CC(=O)C2=C(C)CC(OC(=O)CCc3ccccc3)[C@@H]3[C@H](OC(=O)[C@@H]3C)[C@@H]12` (some centres not stated), for which the growth was 81.7% with HCT-15 colon; 78.1% in the assay on HT29 colon; 95.8% in the assay with SNB-75 CNS; 93.6% in the assay on SNB-19 CNS; 102% in the assay on U251 CNS; 76.7% in the assay with PC-3 prostate. Further, the growth in the assay with SK-MEL-5 melanoma was 82%; in the assay on UACC-62 melanoma, 72.7%; with LOX IMVI melanoma it was 95.9%; with SK-MEL-28 melanoma it was 100%; in the assay on SK-MEL-2 melanoma it was 103%; in the assay with EKVX NSCLC, 102%. The growth was 95.3% in the assay with SN12C renal; 79.1% with UO-31 renal; 102% in the assay with TK-10 renal; 101% in the assay on ACHN renal; 86.1% with CAKI-1 renal; 88.7% with CCRF-CEM leukemia. Also, the growth in the assay with MOLT-4 leukemia is 83.6%.
For the compound `CN(C)CCNC(=O)c1ccc(-c2nc3ccc4[nH]ncc4c3c3c2CCC3)cc1`, the growth in the assay on HCT-15 colon was 17.2%; in the assay with HT29 colon it was 12.6%; in the assay with SNB-75 CNS, 40.3%; in the assay with SNB-19 CNS it was 9.44% (active); with U251 CNS it was 25.3%; in the assay on PC-3 prostate, 3.49% (active). For the same compound, the growth is 7.44% (active) in the assay on SK-MEL-5 melanoma; 15.8% in the assay with UACC-62 melanoma; -61% (active) in the assay on LOX IMVI melanoma; 21.9% in the assay with SK-MEL-28 melanoma; -22.8% (active) with SK-MEL-2 melanoma; 15.3% with EKVX NSCLC. The growth in the assay with SN12C renal is 7.23% (active); in the assay with UO-31 renal, 18.2%; in the assay on TK-10 renal, 22.1%; in the assay on ACHN renal, 12.8%; in the assay on A498 renal it was -63.6% (active); in the assay with CCRF-CEM leukemia it was 3.51% (active). For the same compound, the growth with MOLT-4 leukemia was 7.28% (active).
Take `O=C(NNc1nc2cc(F)ccc2n2c(CN3CC4CNCC4C3)ccc12)c1cnccn1` (configuration not stated): the growth was 18.1% in the assay with HCT-15 colon; 29.2% with HT29 colon; 54.3% in the assay with SNB-75 CNS; 33.5% in the assay with SNB-19 CNS; 27.2% in the assay on U251 CNS; 27.2% in the assay on PC-3 prostate. The growth was 11.2% in the assay on SK-MEL-5 melanoma; 1.75% (active) in the assay on UACC-62 melanoma; 7.74% (active) in the assay with LOX IMVI melanoma; 31.5% in the assay with SK-MEL-28 melanoma; 30.9% with SK-MEL-2 melanoma; 25.9% in the assay on EKVX NSCLC. The growth is 27.5% in the assay on SN12C renal; 19.7% in the assay with UO-31 renal; 22.4% with TK-10 renal; 17.4% in the assay with ACHN renal; 36.9% in the assay with A498 renal; 12.1% in the assay on CCRF-CEM leukemia. In addition, the growth with MOLT-4 leukemia is 5.6% (active).
